We go through 38 compounds from PubChem BioAssay (NCATS).

Each structure is given as a SMILES string. Where “and” joins values, the source holds several entries; their conditions need not be identical. Equal values may be shown once. Inconclusive results are not listed. Some compounds were tested as several samples or in several runs, with calls that do not always agree. Unmarked numbers belong to inactive results. Calls of active or inactive are those of the source. The call rests on the fitted dose curve; in most records, active means well fitted activation curve with a large enough effect; inconclusive means small, poorly fitted or top-dose-only effect; inactive means no such curve, though single readings can be large or run the other way.
Potency means the concentration at half of the fitted maximal effect.

Sequence of Cellular tumor antigen p53 (Homo sapiens) (P04637 whole entry, looked up): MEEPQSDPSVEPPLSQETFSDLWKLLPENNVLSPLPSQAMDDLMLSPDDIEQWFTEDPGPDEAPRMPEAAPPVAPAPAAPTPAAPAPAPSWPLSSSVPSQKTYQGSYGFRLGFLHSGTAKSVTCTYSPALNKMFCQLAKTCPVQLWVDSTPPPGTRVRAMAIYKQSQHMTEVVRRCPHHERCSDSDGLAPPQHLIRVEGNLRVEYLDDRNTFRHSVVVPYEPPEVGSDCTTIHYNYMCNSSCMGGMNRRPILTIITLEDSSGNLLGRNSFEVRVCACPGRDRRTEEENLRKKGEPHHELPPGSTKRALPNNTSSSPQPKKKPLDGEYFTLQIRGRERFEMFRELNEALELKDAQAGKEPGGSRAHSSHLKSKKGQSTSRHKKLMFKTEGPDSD

The assay addresses Cellular tumor antigen p53 (Homo sapiens) (UniProt P04637). Nature of the assay: Primary qHTS for small molecule compounds that upregulate eGFP-tagged delta133p53alpha (in N-terminal) cells. (AID 2060322). Further: nearly all actives have a fitted effect of over 75% in size.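 On activation: cells pre-induced with doxycycline then dosed without doxycycline; series mostly up to about 56 µM; 0% = DMSO vehicle and 100% = reference activator.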 As to conditions: NCI-H358 eGFP-delta133p53alpha fluorescence, 24 h; activation: active compounds read high. An excerpt: Assay Development and Screening Technology
National Center for Advancing Translational Sciences (NCATS),
National Institute of Health (NIH), Rockville, Maryland
Cellular senescence (CS) is one of the hallmarks of aging and age-related diseases. Senescent cells are characterized by an irreversible growth arrest, an increase in senescence-associated beta-galactosidase (SA-beta-gal) activity and p16INK4a expression, an activation of the DNA damage response pathways, and the emergence of a senescence-associated secretory phenotype (SASP).
Delta133p53alpha, a human/primate-specific p53 protein isoform, delays or inhibits the induction of CS and SASP in various types of human cells, including progeria-derived fibroblasts, primary normal astrocytes, and CD8+ T lymphocytes. Induction of delta133p53alpha with small molecule compounds may provide therapeutic opportunities for inhibition of senescence/SASP-associated pathologies in progeria syndromes, astrocyte-mediated neuroprotection in neurodegenerative diseases, and possibly prevention and treatment of a wider range of senescence- and aging-associated diseases.
Here we report the development and validation of a cell-based quantitative high throughput screening (qHTS) assay in 1,536-well format. This qHTS assay uses the NCI-H358 cell line with doxycycline-inducible expression of enhanced green fluorescent protein (eGFP)-tagged delta133p53alpha, which allows efficient and highly quantitative measurement of the protein levels.
PROTOCOL TABLE (as described by Inglese J, Shamu CE and Guy RK. 2007)
SEQUENCE No. (e.g., 1, 2, 3, etc.); […] (e.g., Cells, Incubation, Reagent, etc.); VALUE; DESCRIPTION.
1; Cells; 4uL; 800 doxycycline treated cells / well in doxycycline-free media, 1536-well black, clear-bottom low base Aurora microplates.
2; Compounds; 23 nL; Kalypsis pin tool (Wako) equipped with 1536-well pin heads, 5-azacytidine positive control.
3; Incubation; 24 hr; 37C, 5% CO2; 95% relative humidity.
4; Aspiration; 1x; BioTek EL406 washer dispenser (Agilent).
5; Fixing; 3.5% paraformaldehyde, BioTek EL406 washer dispenser (Agilent).
6; Washing; 1x PBS; BioTek EL406 washer dispenser (Agilent).
7; Nuclei staining; 1:1000 dilution of Hoechst 33342 (Thermofisher), BioTek EL406 washer dispenser (Agilent).
8; Incubation; 20 min; in the dark at room temperature.
9; Washing; 2x, 1x PBS (ThermoFisher), BioTek EL406 washer dispenser (Agilent).
10; Reagent; 10 uL; 1x PBS per well, sealed with clear adhesive tape.
NOTES (numbers refer to sequence numbers above).
1. NCI-H358 cells expressing eGFP-tagged delta133p53alpha were grown in T75 culture flasks and treated with doxycycline for 24h, at 10 ng/ml for eGFP-D133p53a cells (N-terminal cell) and 100 ng/ml for D133p53a-eGFP cells (C-terminal cells). Cells were trypsinized, counted using a Counted 3 Automated Cell Counter (Thermo Fisher), and diluted to a concentration of 200,000 cells/ml. A Multidrop Combi Reagent Dispenser (ThermoFisher) was used to dispense 800 cells/well in […] of doxycycline-free media, into 1536-well black/clear bottom low base plates (AuroraMicroplates).
2. After plating cells, 23 nl of compound library, DMSO vehicle control or positive control (5-azacytidine) were transferred by Pin Tool (Wako). The plate map layout was the same for each plate: (column 1) non-doxycycline treated cells + DMSO vehicle control; (column 2) doxycycline treated cells + DMSO vehicle control baseline; (column 3) doxycycline treated cells + positive control 57.5 uM final concentration 5-azacytidine; (column 4) doxycycline treated cells + serial dilution of 5-azacytidine, 16-point 1:2 titration spanning 1.8 nM to […] final concentration; (columns 5-48) doxycycline treated cells + titration of library compounds.
3. Cells were incubated at 37 °C, 5 % CO2, 95% RH with breathable metal lid for 24h.
4-10. […] After two washes, 10 ul of 1X PBS (Thermo Fisher) was dispensed to each well. Clear adhesive plate seals (VWR) were applied and plates stored at 4 °C.
11. […]
For the compound `CC(=O)/C(C)=N/O`, the activation was -2.27%.

Consider `CN(C)C(=O)Oc1ccc[n+](C)c1`, for which the activation was -10.7% and 11.9%.

Consider `O=C(NCC(O)CO)c1c(I)c(C(=O)NCC(O)CO)c(I)c(N(CCO)C(=O)CO)c1I` (stereo not given), for which the activation was -8.37%.

As to `C=C(C)[C@@H]1CC[C@]2(C)CC[C@]3(C)[C@H](CC[C@@H]4[C@@]5(C)CC[C@@H](O)C(C)(C)[C@@H]5CC[C@]43C)[C@@H]12`, the activation is 17.6%.

With `O=C(CC12CC3CC(CC(C3)C1)C2)Nc1cccc2nc(NCCNCCO)ccc12`, the activation was 11.8% and 6.68%.

`CN1CCN(C(=O)CN[C@@H]2C[C@H]2c2ccc(OCc3ccccc3)cc2)CC1`: the activation was 68.2%.

On to `CC(=O)OC1CCC2(C)C(CCC3(C)C2CC=C2C4C(C)C(C)CCC4(C)CCC23C)C1(C)C(=O)O` (stereo not given), for which the activation was -6.11%.

On to `CC1=C(CO)C(=O)O[C@@H]([C@@H](C)[C@H]2CC[C@H]3[C@@H]4C[C@H]5O[C@]56[C@@H](O)C=CC(=O)[C@]6(C)[C@H]4CC[C@]23C)C1`, for which the Potency is 1.47 µM (active).

Take `C=C1C(OC(=O)/C(C)=C\C)[C@@]23CCC4[C@@](C)(CCC[C@@]4(C)C(=O)O)C2CC[C@H]1C3OC(C)=O` (stereo not given in full): the activation was -28.2%.

`CC(=O)C1=C(O)C=C2Oc3c(C(C)=O)c(O)c(C)c(O)c3[C@]2(C)C1=O`: the activation is -2.68%.

In the case of `NS(=O)(=O)c1cc2c(cc1Cl)NCNS2(=O)=O`, the activation was -8.47% and 26.3% and -35.3%.

Take `CN(CC=CC#CC(C)(C)C)Cc1cccc2ccccc12`: the activation is 36.7%.

As for `O=C(O)c1cccc(-c2noc(-c3ccccc3F)n2)c1`, the activation was 19.2% and 2.33% and 1.9%.

Take `CC(=O)OC1C[C@@]2(C)[C@@H](CC[C@@H](C)[C@]23Cc2c(O)cc4c(c2O3)CNC4=O)C(C)(C)[C@@H]1O` (stereo not given in full): the activation was 9.92%.

With `COCC(=O)O[C@]1(CCN(C)CCCc2nc3ccccc3[nH]2)CCc2cc(F)ccc2[C@@H]1C(C)C`, the Potency is 21.9 µM (active) and the activation was 29.4%.

On to `Cn1c(=O)c2nc(/C=C/c3cccc(Cl)c3)n(C)c2n(C)c1=O`, for which the activation was -2.33%.

Turning to `CC(C)=CCC/C(C)=C/CO[C@@H]1O[C@H](CO)[C@@H](O)[C@H](O)[C@H]1O`, the activation is -4.46%.

For the compound `NO`, the activation is -15.6%.

Consider `COc1cc(C)c(C(=O)O[C@H]2[C@@H](OC(C)=O)[C@H](n3ccc(=O)[nH]c3=O)O[C@@H]2CO)c(OC)c1`, for which the activation was -10.7%.

With `COc1cc(O[C@@H]2O[C@H](CO)[C@@H](O)[C@H](O)[C@H]2O)c(CCC(=O)OC[C@H]2O[C@@H](Oc3cc(OC)c(C4OC(=O)C(C)(O)C4O)cc3CCC(=O)O)[C@H](O)[C@@H](O)[C@@H]2O)cc1C1OC(=O)C(C)(O)C1O` (stereo not given in full), the activation was -6.11%.

Take `CN=C(NC#N)Nc1ccc(C2=NNC(=O)CC2C)cc1` (stereo not given): the activation was 6.69%.

For the compound `C=CC1=C(C(=O)O)N2C(=O)[C@@H](NC(=O)C(=NO)c3csc(N)n3)[C@H]2SC1`, the activation is -4.61%.

Consider `C=CC1(C)CC(OC(=O)/C(C)=C\COC(C)=O)C(C(=C)C(=O)O)C(O)C1C(=C)CO` (stereo not given), for which the activation is 0%.

`CC1COC2(OC3CC4C5CC(O[C@@H]6O[C@H](C)[C@@H](O[C@@H]7O[C@@H](C)[C@H](O)[C@@H](O)[C@H]7O)[C@H](O)[C@H]6O)C6CC(O)CCC6(C)C5CCC4(C)C3C2C)C(O)C1` (stereo not given in full): the activation was -10.7%.

As to `CCOC(=O)c1cnn(-c2ccccc2)c1NC(=O)c1cc2nc(-c3ccco3)cc(C(F)(F)Cl)n2n1`, the activation is 0.955%.

On to `CC(=O)OC1C(O)CC2(C)C(CCC(C)C23Cc2c(O)cc(CO)c(C=O)c2O3)C1(C)C` (stereo not given), for which the activation was 6.87%.

Take `CC(C)OC(=O)C1=CN(C(=O)c2ccc(F)c(F)c2)CC(C)(C)c2c1[nH]c1ccccc21`: the activation is -3.85% and 0.955%.

For `COC1=C(OC)C(=O)C(CC=C(C)CCC=C(C)CCC=C(C)CCC=C(C)CCC=C(C)CCC=C(C)CCC=C(C)CCC=C(C)CCC=C(C)CCC=C(C)C)=C(C)C1=O`, the activation was 0.831%.

With `C=C1C(=O)O[C@H]2[C@@H]1CCC(C)=CCC[C@@]1(C)O[C@@H]21`, the Potency was 19.3 µM (active).

Regarding `CC(=O)N[C@@H]1[C@H](O[C@@H]2c3ccc(c(Cl)c3)Oc3cc4cc(c3O[C@H]3O[C@H](CO)[C@@H](O)[C@H](O)[C@H]3NC(=O)CCCCCCCC(C)C)Oc3ccc(cc3Cl)C[C@H]3NC(=O)[C@H](N)c5ccc(O)c(c5)Oc5cc(O)cc(c5)[C@H](NC3=O)C(=O)N[C@H]4C(=O)N[C@H]3C(=O)N[C@@H]2C(=O)N[C@@H](C(=O)O)c2cc(O)cc(O[C@H]4O[C@H](CO)[C@@H](O)[C@H](O)[C@H]4O)c2-c2cc3ccc2O)O[C@H](CO)[C@@H](O)[C@@H]1O`, the activation was 25.3%.

Regarding `CCC1(c2cnc[nH]2)Cc2ccccc2C1`, the activation was -7.53%.

`OCC1OC(Oc2cc(O)cc(/C=C/c3ccc(OC4OC(CO)C(O)C(O)C4O)cc3O)c2)C(O)C(O)C1O` (stereo not given): the activation is -9.16%.

Turning to `CC(=O)OC1C(c2ccccc2)CCC(c2ccccc2)C1OC(C)=O` (stereo not given), the activation was 1.53%.

Take `CC1(C)CC[C@]2(C(=O)O[C@@H]3O[C@H](CO)[C@@H](O)[C@H](O)[C@H]3O)CC[C@]3(C)C(=CCC4[C@@]5(C)CC[C@H](O[C@@H]6O[C@H](C(=O)O)[C@@H](O[C@@H]7O[C@H](CO)[C@@H](O)[C@H](O)[C@H]7O)[C@H](O)[C@H]6O[C@@H]6O[C@H](CO)[C@@H](O)[C@H](O)[C@H]6O)C(C)(C)C5CC[C@]43C)C2C1` (stereo not given in full): the activation is -29.8%.

`C=CC1(C)C=C2C(=O)OC(=O)C3=C(CCCC3(C)C)C2(O)CC1` (stereo not given): the activation was -22.9%.

On to `C=CC(C)(C)c1[nH]c2cc3c(cc2c1CC1NC(=O)C2CCCN2C1=O)C=CC(C)(C)O3` (stereo not given), for which the activation is -13%.

As to `CCOC(=O)C(C)Oc1cccc2c(=O)n(CC(=O)Nc3ccc4c(c3)OCCO4)ccc12` (stereo not given), the activation is -0.568% and 16.2%.

Turning to `COc1cc(N2CCC(O)CC2)ccc1Nc1cc(Nc2ccccc2S(=O)(=O)C(C)C)c2cc[nH]c2n1`, the Potency is 16.6 µM (active) and the activation is -59.5%.
